# Several values for one entry are separate records, joined by “and”; a condition that tells them apart may be missing. Equal values may be shown once. Records with an inconclusive call do not appear. Some compounds were tested as several samples or in several runs, with calls that do not always agree. Activity calls are given as the source filed them. Rule for the calls: active = hit-call score of the fitted dose curve at least 0.9, where 1 is the maximum; inconclusive = response in the unintended direction; inactive = score below 0.9.
# How the values were obtained:
# [1] = biological target: rat Vasopressin 1 Receptor (V1), Avpr1a (gene 25107) (UniProt P30560); assay: NVS_GPCR_rV1: NovaScreen (NVS) G Protein-Coupled Receptor Assay for rat Vasopressin 1 Receptor (V1) (AID 2283316)
# rat Vasopressin 1 Receptor (V1), Avpr1a (gene 25107), sequence (P30560 whole entry, looked up): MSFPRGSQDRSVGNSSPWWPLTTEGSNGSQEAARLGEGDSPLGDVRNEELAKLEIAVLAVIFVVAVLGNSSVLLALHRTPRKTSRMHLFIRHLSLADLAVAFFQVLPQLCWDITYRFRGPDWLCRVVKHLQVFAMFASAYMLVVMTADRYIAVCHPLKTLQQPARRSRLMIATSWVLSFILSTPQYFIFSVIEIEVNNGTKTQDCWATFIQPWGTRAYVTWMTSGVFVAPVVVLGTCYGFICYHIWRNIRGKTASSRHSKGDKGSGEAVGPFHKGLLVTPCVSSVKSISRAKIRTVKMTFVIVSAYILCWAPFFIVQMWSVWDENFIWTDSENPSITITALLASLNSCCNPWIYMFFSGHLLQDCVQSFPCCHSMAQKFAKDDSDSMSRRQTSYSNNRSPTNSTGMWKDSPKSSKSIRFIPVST
# In short: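 Concentration-response up to 50 uM for chemicals passing a threshold such as 30% inhibition in an initial duplicate 25 uM screen. Displacement of radioligand from rat liver membranes measured after 1.5 h by filtration and scintillation.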
# [2] = biological target: rat Opioid Receptor, Non-selective Binding, Oprm1 (gene 25601) (UniProt P33535); assay: NVS_GPCR_rOpiate_NonSelective: NovaScreen (NVS) G Protein-Coupled Receptor Assay for rat Opioid Receptor, Non-selective Binding (AID 2283318)
# rat Opioid Receptor, Non-selective Binding, Oprm1 (gene 25601), sequence (P33535 whole entry, looked up): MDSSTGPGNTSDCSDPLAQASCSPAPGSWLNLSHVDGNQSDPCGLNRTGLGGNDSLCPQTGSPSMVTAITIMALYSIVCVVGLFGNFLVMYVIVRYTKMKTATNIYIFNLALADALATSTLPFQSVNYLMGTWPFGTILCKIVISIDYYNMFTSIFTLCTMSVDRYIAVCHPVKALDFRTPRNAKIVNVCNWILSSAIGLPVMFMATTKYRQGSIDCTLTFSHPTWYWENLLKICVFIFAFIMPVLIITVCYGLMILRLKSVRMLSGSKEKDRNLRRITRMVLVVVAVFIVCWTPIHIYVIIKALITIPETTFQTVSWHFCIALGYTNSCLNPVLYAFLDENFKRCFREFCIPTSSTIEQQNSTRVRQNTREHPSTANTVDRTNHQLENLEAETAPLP
# Protocol: NVS_GPCR_rOpiate_NonSelective is a biochemical, single-readout assay that uses extracted gene-proteins from Rat forebrain membranes in a tissue-based cell-free assay. Measurements were taken 1.5 hours after chemical dosing in a 48-well plate.NVS_GPCR_rOpiate_NonSelective is one of one assay component(s) measured or calculated from the NVS_GPCR_rOpiate_NonSelective assay. It is designed to make measurements of radioligand binding, a form of binding reporter, as detected with scintillation counting signals by Filter-based radiodetection technology.Data from the assay component NVS_GPCR_rOpiate_NonSelective was analyzed into 1 assay endpoint. This assay endpoint, NVS_GPCR_rOpiate_NonSelective, was analyzed in the positive analysis fitting direction relative to DMSO as the negative control and baseline of activity. Using a type of binding reporter, loss-of-signal activity can be used to understand changes in the binding as they relate to the gene Oprm1. Furthermore, this assay endpoint can be referred to as a primary readout, because the performed assay has only produced 1 assay endpoint. To generalize the intended target to other relatable targets, this assay endpoint is annotated to the gpcr intended target family, where the subfamily is rhodopsin-like receptor.
# Binding assays used specific radioligands (tritiated, iodinated) with non-radioactive competitive displacement ligands in agonist or antagonist protocols (as indicated) and various reference compounds and inhibitors to titrate specific binding to receptors and transporters. Most enzyme assays (CYPs, kinases, phosphatases, proteases, HDACs) used recombinant protein and specific substrates (fluorescence mostly, some colorimetric and radioactive) and inhibitors, followed by a biochemical separation of substrate and product. All assays for the biochemical HTS were initially run in duplicate at a single concentration (10 uM for CYP450 assays and 25 uM for all others). […] Each assay was run with positive and negative controls, and concurrent controls on every plate. The follow-up (secondary) screen tested active chemical-pairs in concentration series, as well as a few additional assays not tested in the primary screen, some selected negative inactives, and several cases re-run in the concentration series for confirmatory purposes.
# [3] = biological target: rat Somatostatin Receptor (SST), Sstr1 (gene 25033) (UniProt P28646); assay: NVS_GPCR_rSST: NovaScreen (NVS) G Protein-Coupled Receptor Assay for rat Somatostatin Receptor (SST) (AID 2283314)
# rat Somatostatin Receptor (SST), Sstr1 (gene 25033), sequence (P28646 whole entry, looked up): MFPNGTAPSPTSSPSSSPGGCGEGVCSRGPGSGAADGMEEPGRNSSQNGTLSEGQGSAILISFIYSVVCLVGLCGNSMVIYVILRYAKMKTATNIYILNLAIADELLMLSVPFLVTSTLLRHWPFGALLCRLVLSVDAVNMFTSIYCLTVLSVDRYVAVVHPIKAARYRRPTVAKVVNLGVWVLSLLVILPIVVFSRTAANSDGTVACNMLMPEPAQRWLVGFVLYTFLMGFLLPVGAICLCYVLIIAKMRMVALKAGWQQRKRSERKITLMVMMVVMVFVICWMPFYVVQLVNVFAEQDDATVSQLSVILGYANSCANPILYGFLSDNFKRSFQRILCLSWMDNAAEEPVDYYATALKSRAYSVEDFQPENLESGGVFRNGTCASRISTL
# In short: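 Single-concentration duplicate screen (25 uM), then concentration-response up to 50 uM for chemicals passing a threshold such as 30% inhibition. Membranes came from rat forebrain. Binding was measured 1 h post-dose by filter radiodetection and scintillation, relative to DMSO.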
# [4] = biological target: bovine Gamma-Aminobutyric Acid Type A Receptor BDZ, alpha 1 site (GABARa1), GABRA1 (gene 780973) (UniProt P08219); assay: NVS_LGIC_bGABARa1: NovaScreen (NVS) Ligand-Gated Ion Channel Assay for bovine Gamma-Aminobutyric Acid Type A Receptor BDZ, alpha 1 site (GABARa1) (AID 2283321)
# bovine Gamma-Aminobutyric Acid Type A Receptor BDZ, alpha 1 site (GABARa1), GABRA1 (gene 780973), sequence (P08219 whole entry, looked up): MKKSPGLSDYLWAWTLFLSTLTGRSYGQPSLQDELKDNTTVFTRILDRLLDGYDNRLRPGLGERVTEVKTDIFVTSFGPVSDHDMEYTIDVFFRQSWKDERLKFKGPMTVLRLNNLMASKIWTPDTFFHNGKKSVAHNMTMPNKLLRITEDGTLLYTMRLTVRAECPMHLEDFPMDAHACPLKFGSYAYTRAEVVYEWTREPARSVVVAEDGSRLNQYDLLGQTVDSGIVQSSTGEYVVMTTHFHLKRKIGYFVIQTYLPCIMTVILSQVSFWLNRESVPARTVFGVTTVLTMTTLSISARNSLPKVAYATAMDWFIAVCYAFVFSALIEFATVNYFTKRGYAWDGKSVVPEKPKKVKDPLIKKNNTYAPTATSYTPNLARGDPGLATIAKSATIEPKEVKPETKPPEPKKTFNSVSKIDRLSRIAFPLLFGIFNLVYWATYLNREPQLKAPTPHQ
# In short: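 Bovine cortex membrane preparation, benzodiazepine site on GABA-A alpha1; specific radioligand displacement read after 0.75 h by filtration and scintillation. Screen at 25 uM, then singleton titrations up to 50 uM; DMSO baseline.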
# [5] = NVS_IC_rCaDHPRCh_L: NovaScreen (NVS) Ion Channel Assay for rat Calcium Channel, Type L, Dihydropyridine Site (CaDHPRCh_L) (AID 2283320)
# In short: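 Rat cortex membrane preparation; dihydropyridine-site radioligand displacement read 1 h post-dose by filtration and scintillation. Primary single-point screen 25 uM in duplicate, then concentration series to 50 uM maximum; DMSO as negative control.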
# [6] = biological target: Sodium channel protein type 1 subunit alpha (Rattus norvegicus) (UniProt P04774); assay: NVS_IC_rNaCh_site2: NovaScreen (NVS) Ion Channel Assay for rat Sodium Channel, Site 2 (NaCh) (AID 2283322);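 note: hit means loss of radioligand binding signal relative to DMSO so AC50 marks displacement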
# In short: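 Initial duplicate single-point testing at 25 uM, followed by concentration-response runs for actives. Binding of radioligand to rat forebrain membranes quantified after 1 h via filter-based radiodetection.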
# [7] = biological target: bovine Gamma-Aminobutyric Acid Type A Receptor BDZ, alpha 5 site (GABARa5), GABRA5 (gene 523515) (UniProt Q08E50); assay: NVS_LGIC_bGABARa5: NovaScreen (NVS) Ligand-Gated Ion Channel Assay for bovine Gamma-Aminobutyric Acid Type A Receptor BDZ, alpha 5 site (GABARa5) (AID 2283323)
# bovine Gamma-Aminobutyric Acid Type A Receptor BDZ, alpha 5 site (GABARa5), GABRA5 (gene 523515), sequence (Q08E50 whole entry, looked up): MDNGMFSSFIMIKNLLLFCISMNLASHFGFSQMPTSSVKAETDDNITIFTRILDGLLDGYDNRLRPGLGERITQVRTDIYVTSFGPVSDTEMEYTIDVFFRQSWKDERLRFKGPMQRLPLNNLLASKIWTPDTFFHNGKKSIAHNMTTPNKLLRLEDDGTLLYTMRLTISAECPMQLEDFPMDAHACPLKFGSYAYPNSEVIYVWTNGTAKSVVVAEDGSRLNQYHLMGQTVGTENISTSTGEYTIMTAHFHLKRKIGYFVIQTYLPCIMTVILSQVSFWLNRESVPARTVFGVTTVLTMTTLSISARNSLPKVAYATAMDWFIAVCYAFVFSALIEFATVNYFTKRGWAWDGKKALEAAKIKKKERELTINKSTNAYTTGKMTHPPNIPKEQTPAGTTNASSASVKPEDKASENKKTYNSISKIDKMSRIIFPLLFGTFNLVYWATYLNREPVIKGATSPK
# In short: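 Tested first in duplicate at a single 25 uM, with hits re-run in concentration series to a 50 uM maximum. Bovine hippocampal membranes; specific radioligand displacement measured by filter scintillation counting 1 hr post-dose.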
# [8] = biological target: Voltage-dependent N-type calcium channel subunit alpha-1B (Rattus norvegicus) (UniProt Q02294); assay: NVS_IC_rCaChN: NovaScreen (NVS) Ion Channel Assay for rat Calcium Channel, Type N (CaChN) (AID 2283317)
# [9] = biological target: rat Neonicotinoid receptor (NNR), Chrna7 (gene 25302) (UniProt Q05941); assay: NVS_LGIC_rNNR_BungSens: NovaScreen (NVS) Ligand-Gated Ion Channel Assay for rat Neonicotinoid receptor (NNR) (AID 2283315)
# rat Neonicotinoid receptor (NNR), Chrna7 (gene 25302), sequence (Q05941 whole entry, looked up): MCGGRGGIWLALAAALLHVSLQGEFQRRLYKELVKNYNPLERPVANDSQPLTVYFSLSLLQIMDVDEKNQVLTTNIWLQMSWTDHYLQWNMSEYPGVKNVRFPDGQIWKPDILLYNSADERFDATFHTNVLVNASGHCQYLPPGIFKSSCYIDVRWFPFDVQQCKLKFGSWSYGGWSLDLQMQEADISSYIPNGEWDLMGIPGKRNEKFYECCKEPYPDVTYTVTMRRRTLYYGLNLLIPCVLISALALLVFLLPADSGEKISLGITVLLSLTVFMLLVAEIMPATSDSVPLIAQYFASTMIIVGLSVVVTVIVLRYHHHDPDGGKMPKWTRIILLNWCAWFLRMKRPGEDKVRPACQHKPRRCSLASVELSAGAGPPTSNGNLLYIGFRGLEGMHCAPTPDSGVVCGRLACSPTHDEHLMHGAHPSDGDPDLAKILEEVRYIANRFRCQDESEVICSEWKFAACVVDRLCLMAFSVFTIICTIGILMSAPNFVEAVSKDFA
# In short: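 Rat cortical membrane preparation incubated 2.5 h with tritiated or iodinated radioligand and test chemical. Bound radioactivity was filtered and counted by scintillation, and displacement was analysed against DMSO.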
# NCBI gene 24521 = assay: NVS_IC_rKATPCh: NovaScreen (NVS) Ion Channel Assay for rat Potassium Channel, ATP-Sensitive (KATPCh) (AID 2283319)
# In short: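 Primary duplicate screen at 25 uM, then singleton concentration series to 50 uM maximum, in a rat cortex membrane radioligand displacement assay. Binding measured by filtration and scintillation 2 h post-dose; DMSO baseline.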
smiles,measurement,setting,value
CO/C=C(/C(=O)OC)c1ccccc1Oc1cc(Oc2ccccc2C#N)ncn1,AC50,[1],26.4 µM (active)
same,AC50,[2],6.66 µM (active)
same,outcome,[2],inactive
COP(=S)(OC)Oc1nc(Cl)c(Cl)cc1Cl,outcome,[3],inactive
CCOC(=O)C(Cl)Cc1cc(-n2nc(C)n(C(F)F)c2=O)c(F)cc1Cl (stereo not drawn),outcome,[4],inactive
OC(c1ccc(Cl)cc1)(c1cncnc1)c1ccccc1Cl (stereo not drawn),AC50,[5],19 µM (active)
same,AC50,[6],5.79 µM (active)
COc1ccc(C(c2ccc(OC)cc2)C(Cl)(Cl)Cl)cc1,outcome,[2],inactive
same,outcome,[5],inactive
same,outcome,[7],inactive
CCNc1nc(Cl)nc(NCC)n1,outcome,[8],inactive
CCCC1COC(Cn2cncn2)(c2ccc(Cl)cc2Cl)O1 (stereo not drawn),AC50,[2],10.1 µM (active)
same,AC50,[6],25 µM (active)
Cc1ccc(-c2c(Cl)nc(C#N)n2S(=O)(=O)N(C)C)cc1,AC50,[9],8.72 µM (active)
CCOC(=O)CC(SP(=S)(OC)OC)C(=O)OCC (stereo not drawn),outcome,[3],inactive
N#CC(CCc1ccc(Cl)cc1)(Cn1cncn1)c1ccccc1 (stereo not drawn),outcome,[9],inactive
same,outcome,[7],inactive
CN(C)C(=S)SSC(=S)N(C)C,outcome,[3],inactive
CCOP(=S)(OCC)SCn1c(=O)oc2cc(Cl)ccc21,outcome,[9],inactive
Oc1ccccc1-c1ccccc1,outcome,[6],inactive
COC(=O)c1ccccc1C(=O)OC,outcome,NCBI gene 24521,inactive
CS/C(C)=N/OC(=O)N(C)SN(C)C(=O)O/N=C(\C)SC,AC50,[3],17.2 µM (active)
same,outcome,[2],inactive
CNC(=O)ON=CC(C)(C)SC,outcome,[9],inactive
CCCCNC(=O)OCC#CI,AC50,NCBI gene 24521,9.23 µM (active) and 12.3 µM (active)
O=C(Nc1ccccc1)Nc1ccnc(Cl)c1,AC50,[2],32.3 µM (active)
C#CCOS(=O)OC1CCCCC1Oc1ccc(C(C)(C)C)cc1 (stereo not drawn),outcome,[2],inactive
same,AC50,[5],37.4 µM (active)
CCCCOC(=O)c1ccccc1C(=O)OCCCC,outcome,[8],inactive
same,outcome,[2],inactive
same,AC50,[7],32.5 µM (active) and 19.3 µM (active)
COC(=O)C(C)Oc1ccc(Oc2ccc(Cl)cc2Cl)cc1 (stereo not drawn),outcome,NCBI gene 24521,inactive
COc1nc(C)nc(NC(=O)NS(=O)(=O)c2ccccc2Cl)n1,outcome,[4],inactive
